Screening results: PubChem BioAssay, Broad Institute
PGC1a acetyl inh: PGC1a acetylation modulation, inhibitor mode; U2OS PGC1a acetylation, AlphaScreen anti-acetyl-lysine; with virally co-expressed GCN5 acetyltransferase; inhibition, % at 15.6 µM; 0.17% of 350,000 active; AID 651687;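 active = every replicate shows inhibition of at least 40%; inconclusive = mean inhibition at least 40% but some replicate below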;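 note: 0% = neutral control wells and 100% = positive control wells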
PAX8 reporter: PAX8 transcriptional activity inhibition. RMG-I TPO-luciferase reporter, SteadyGlo, 24 h. inhibition, % at 12.6 µM. 1.2% of 360,000 active. AID 652154;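 active = mean replicate inhibition at least 60% with every replicate also reaching 60%; inconclusive = only one of the two criteria is met; inactive = mean below 60% and not all replicates reaching 60%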;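 note: luciferase light reporting Pax8 driven TPO promoter activity; plate controls were median of neutral control wells for no effect and mitoxantrone controls for full effect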
GSIS activator: GLuc luminescence reporter in INS-1E cells, primary screen for activators of glucose-dependent secretion of insulin. INS-1E GLuc reporter insulin secretion, 2-3 h. activation, % at 16.6 µM. 0.61% of 370,000 active. AID 743287;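 active = lowest replicate activation of at least 40%, so every replicate reaches that level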;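 note: 0% = median of neutral control wells and 100% = median of IBMX positive control wells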
CFTR F508del cor: CFTR F508del correction in bronchial cells; CFBE cells, YFP halide quenching; stimulated with forskolin plus potentiator P3; % fluorescence drop versus neutral controls; activity (quench increase), % at 7.58 µM; 0.36% of 350,000 active;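 active = mean added fluorescence quench of at least 8% versus neutral control, with both replicates also reaching 8%; inconclusive = only one of the mean or replicate conditions met; inactive = mean below 8% and not both replicates reaching 8%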;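 note: cells transiently co-express mutant CFTR-F508del with the halide-sensitive YFP; corrector assay measuring rescue of mutant channel to the surface after 24 h compound exposure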
EWS-Fli block: blocks EWS/Fli oncoprotein-driven transcription | A673 NR0B1-luciferase reporter, viability-normalised | inhibition, % at 12.6 µM | 0.67% of 350,000 active | AID 651661;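 active = mean inhibition of at least 50% after viability correction, with every replicate also passing that limit; inconclusive = mean reaches 50% but only one of two replicates passes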;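 note: firefly luciferase signal divided by Alamar Blue viability fluorescence both relative to DMSO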
HIV Env fusion: inhibitors of HIV Env-mediated cell fusion. inhibition, % at 12.3 µM. 1.1% of 360,000 active. HeLa-JRFL Env/CEM21 cell fusion, luciferase. AID 651610;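 active = mean replicate inhibition score of at least 50 and every replicate individually at or above 50; inconclusive = only one of the two criteria met; inactive = mean below 50 and not all replicates reaching 50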;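 note: 0% = plate neutral controls and 100% = maraviroc near 300 nM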
* hit, by the source's call; i = inactive; ? = inconclusive; / = no result given; [ ] = another dose, or the depositor's remark. Most compounds without a hit are left out; they make up all but 2.7% or so of the library.

SMILES	PGC1a acetyl inh	PAX8 reporter	GSIS activator	CFTR F508del cor	EWS-Fli block	HIV Env fusion
O=C1c2ccccc2C(=O)N1CSc1nnc(Nc2ccccc2F)s1	/	78*	-9	-1	-8	/
O=C(NN=C1CCCC1)c1[nH]c2ccc(Cl)cc2c1-c1ccccc1	-12	59	-10	14*	?	i
c1ccc(/N=C2\N=C(Nc3ccccn3)c3ccccc32)nc1	-10	79*	26	6	25	12
Cn1cnc2nc(Cl)nc(Cl)c21	-26	80*	-20	0	46	36
Cc1ccc(NC(=O)c2ccc(COc3ccc4c(c3)CCC4)cc2)c(C)c1	/	-8	111*	/	/	-136
CCC(=O)N1[C@H](C(=O)N2CCCCC2)[C@@H](CO)[C@@H]2Cn3c(ccc(-c4cccc(F)c4)c3=O)[C@@H]21	/	-3	6	-2	-6	/
O=C(C=P(c1ccccc1)(c1ccccc1)c1ccccc1)c1ccccc1-c1ccccc1C(=O)C=P(c1ccccc1)(c1ccccc1)c1ccccc1	/	114*	-13	5	50	6
COC(=O)c1cccc(CSc2nc3ccccc3[nH]2)c1	-6	-37	-12	0	59*	33
O=C(c1ccccc1F)N1CC(=O)N2[C@@H](CO)[C@@H](c3ccc(C#Cc4ccc(F)cc4)cc3)[C@@H]2C1	9	108*	-9	-1	-4	/
COC(=O)n1c(=O)oc2ccc(S(=O)(=O)N3CCCCC3)cc21	-12	-8	2	-1	3	-6
C[C@@H]1CN([C@@H](C)CO)C(=O)c2cc(NC(=O)CCC(F)(F)F)ccc2O[C@@H](C)CCCCO[C@H]1CN(C)Cc1ccc(C(F)(F)F)cc1	-1	75*	-19	1	10	17[16.7 µM]
COc1ccccc1-c1ccc2n(c1=O)C[C@@H]1[C@@H](CO)[C@H](C(=O)N3CCCCC3)[C@H]2N1CC1CC1	/	-5	0	-1	-4	/
CCOc1ccc(/C=N/NC(=O)c2[nH]c3ccc(C)cc3c2C)cc1	1	-2	-2	2	-3	4
CCCCOC(=O)n1c(=O)oc2cc(S(=O)(=O)N3CCCCC3)ccc21	-2	/	-32	/	/	56*
C[C@@H]1CCCCO[C@@H](CN(C)C)[C@H](C)CN([C@H](C)CO)C(=O)c2cc(NC(=O)c3ccncc3)ccc2O1	3	-13	35	1	-5	11[16.7 µM]
CCOc1ccc(CCNC(=O)COc2cccc(-n3cnnn3)c2)cc1OCC	-12	-1	44*	4	5	1
COc1ccc(CN(C)C(=O)COc2cccc(-n3cnnn3)c2)cc1OC	3	-19	41*	2	-10	-1
Cc1onc(-c2ccccc2)c1C(=O)NC(=S)NNC(=O)c1ccc(O)cc1	/	43	0	/	/	69*
O=C(NNC(=O)c1ccccc1-c1ccccc1C(=O)O)c1ccccc1	14	8	1	2	3	2
Cc1ccc(C(=O)NC(=S)NNC(=O)c2ccccc2O)cc1	/	6	-18	9.7*	10	12
COc1ccc(NC(=O)Nc2ccc3c(c2)C(=O)N([C@H](C)CO)C[C@@H](C)[C@H](CN(C)S(=O)(=O)c2ccc(F)cc2)OCCCC[C@@H](C)O3)cc1	4	32	18	2	6	23[16.7 µM]
COc1ccc2c3c(n(C)c2c1)[C@@H](CO)N(C(=O)C1CC1)CC31CN(C(=O)Nc2cccc(F)c2)C1	/	5	-18	-3	4	/
Cn1c(/C(C#N)=C/c2cccc(O)c2)nc2ccccc21	14	-20	5	0	-4	-39
O=C(N/N=C/c1ccc(O)cc1)c1[nH]c2ccc(Br)cc2c1-c1ccccc1	/	96*	-6	10.0*	49	-279
CC(C)CC#Cc1cnc2c(c1)C(=O)N([C@@H](C)CO)C[C@H](C)[C@H](CN(C)Cc1ccc(C(=O)O)cc1)O2	11	/	16	-2	-2	-8[16.7 µM]
SMILES	PGC1a acetyl inh	PAX8 reporter	GSIS activator	CFTR F508del cor	EWS-Fli block	HIV Env fusion
CN1c2ccc(-c3ccccc3F)cc2[C@@H]2[C@@H](CCN2S(=O)(=O)c2ccccc2)[C@@H]1CO	8	-1	0	0	8	/
O=C(Nc1ccccc1Cl)c1ccc(COc2ccc3c(c2)CCC3)cc1	-2	-51	-6	/	/	-27
O=C(c1ccccc1F)N1CC(=O)N2[C@H](C1)[C@H](c1ccc(C#Cc3ccc(F)cc3)cc1)[C@@H]2CO	-6	46	-8	1	-2	/
c1ccc(Nc2ccccn2)cc1	2	-27	/	/	/	17
O=C(c1ccc(F)cc1)N1CC(=O)N2[C@H](C1)[C@H](c1ccc(/C=C/c3ccccc3)cc1)[C@@H]2CO	0	69*	-19	-1	4	/
O=C(N/N=C/c1c[nH]c2ccccc12)c1[nH]c2ccc(Br)cc2c1-c1ccccc1	0	94*	-10	/	48	-221
C[C@@H]1CN([C@@H](C)CO)C(=O)c2cc(NC(=O)CCCN(C)C)ccc2O[C@@H](C)CCCCO[C@@H]1CN(C)Cc1ccc(C(F)(F)F)cc1	110*	/	-3	2	-2	-12[16.7 µM]
C/C(=N\NC(=O)CCC(=O)O)c1c(-c2ccccc2)c2cc(Br)ccc2[nH]c1=O	-6	17	-3	1	-30	-2
CC(C)NC(=O)N(C)C[C@@H]1Oc2ccc(N(C)C)cc2CC(=O)N([C@@H](C)CO)C[C@H]1C	3	6	-7	1	/	-2[16.7 µM]
Cc1c(C(=O)N/N=C/c2ccc(Cl)cc2)[nH]c2ccc(Cl)cc12	/	58	-8	3	59*	-296
CC(=O)N(C)C[C@@H]1Oc2ccc(NC(=O)NC(C)C)cc2CC(=O)N(C)C[C@@H]1C	/	/	8	/	/	/
COc1cccc(C#Cc2ccc([C@@H]3[C@H](CO)N4C(=O)CN(C(=O)c5ccccc5)C[C@@H]34)cc2)c1	-4	69*	-34	2	-2	/
C[C@@H]1CN([C@H](C)CO)C(=O)c2cc(NC(=O)CCC(F)(F)F)ccc2O[C@@H](C)CCCCO[C@@H]1CN(C)Cc1ccc(Cl)c(Cl)c1	9	81*	-30	1	-6	11[16.7 µM]
C[C@H](CO)N1C[C@H](C)[C@@H](CN(C)C(=O)CCC(F)(F)F)OCCCC[C@H](C)Oc2ccc(NC(=O)c3ccccc3)cc2C1=O	3	7	-17	0	6	-169[16.7 µM]
COc1ccccc1CNC(=O)COc1cccc(-n2cnnn2)c1	/	-2	5	4	-8	/
O=C(c1ccc(F)cc1)N1CC(=O)N2[C@H](CO)[C@H](c3ccc(/C=C/c4ccccc4)cc3)[C@@H]2C1	1	21	-17	0	15	/
Cc1onc(-c2ccccc2)c1C(=O)NC(=S)NNC(=O)c1ccc(O)cc1O	/	86*	11	/	/	24
C[C@H](CO)N1C[C@H](C)[C@H](CN(C)S(=O)(=O)c2cn(C)cn2)Oc2ccc(NS(=O)(=O)c3ccccc3)cc2CC1=O	8	-11	35	0	3	3[16.7 µM]
